# Source: the supplement of paper PMC13094657
# ± gives the standard deviation of the averaged measurements.
# Assays:
# [1] = test system: MDA-MB-231; experiment: cell viability relative to vehicle unstimulated control (fraction); higher = more viable cells; conditions: pre-treatment time: 18 h then 24 h IFNg/TNF
# [2] = test system: MDA-MB-231; experiment: kynurenine production, fold change vs DMSO IFNg/TNF control; higher = more kynurenine produced (less inhibition); conditions: pre-treatment time: 18 h then 24 h IFNg/TNF
# Summary of the method: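 After trichloroacetic acid and p-dimethylaminobenzaldehyde treatment, supernatants were read at 492 nm, with 0–100 μM standards. These came from MDA-MB-231 cells (7 × 10^4/well, 96-well plates) pre-treated 18 h with natural products in 0.1% DMSO and then exposed 24 h to IFNγ (1 U/ml) and TNF (6.25 ng/ml) at 37°C. Values for kynurenine production are fold changes over same-plate cytokine-stimulated vehicle wells, averaged over duplicate plates in the first screening round.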
# 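For cell viability relative to vehicle unstimulated control in this document: viability of the cells left after supernatant collection, read with Deep Blue dye added for 4 h, as absorbance at 570 nm minus 600 nm.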
SMILES,cell viability [1],kynurenine production [2]
C=C[C@]1(C)C[C@@H](OC(=O)CO)[C@]2(C)[C@H](C)CC[C@]3(CCC(=O)[C@@H]32)[C@@H](C)[C@@H]1O [Pleuromutilin] (compound dose: 10 uM),1.01 ± 0.057,0.861 ± 0.094
CC1(C)[C@@H](O[C@H]2O[C@H](C(=O)O)[C@@H](O)[C@H](O)[C@H]2O[C@@H]2O[C@H](C(=O)O)[C@@H](O)[C@H](O)[C@H]2O)CC[C@]2(C)[C@H]3C(=O)C=C4[C@@H]5C[C@@](C)(C(=O)O)CC[C@]5(C)CC[C@@]4(C)[C@]3(C)CC[C@@H]12 [Glycyrrhizic acid] (compound dose: 10 uM),1.05 ± 0.075,0.842 ± 0.057
C=C1[C@H](OC(=O)c2cccnc2)C[C@H]2[C@@H](/C=C(\C)C(=O)[C@@]3(OC(C)=O)C[C@H](C)[C@H](OC(=O)c4ccccc4)[C@@H]3[C@H]1OC(C)=O)C2(C)C [Euphorbia factor L9] (compound dose: 10 uM),1.07 ± 0.095,0.226 ± 0.028
C=C1C(=O)[C@@]23[C@@H]4OC5O[C@@]2(O)[C@@H](O)[C@@H]2C(C)(C)CC[C@@H](O)[C@]52[C@@H]3CC[C@@H]14 [Ponicidin] (compound dose: 10 uM),0.9 ± 0.21,0.404 ± 0.15
C=C1[C@H](OC(=O)/C=C(\C)CC)C[C@@H](C(C)C)[C@@H]2[C@@H]([C@@H](C)OC(C)=O)C(=O)C[C@@H]12 [Tussilagone] (compound dose: 10 uM),1.01 ± 0.034,1.0216 ± 0.00014
C[C@@H]1CC[C@@]2(OC1)O[C@H]1C[C@H]3[C@@H]4CC=C5C[C@@H](O)C[C@@H](O)[C@]5(C)[C@H]4CC[C@]3(C)[C@H]1[C@@H]2C [Ruscogenin] (compound dose: 10 uM),1.01 ± 0.037,1.32 ± 0.2
CC(=O)O[C@@H]1[C@@H](O)[C@H](O[C@H]2CC[C@]34C[C@]35CC[C@]3(C)[C@@H]([C@@]6(C)CC[C@@H](C(C)(C)O)O6)[C@@H](O)C[C@@]3(C)[C@@H]5C[C@H](O[C@@H]3O[C@H](CO)[C@@H](O)[C@H](O)[C@H]3O)[C@H]4C2(C)C)OC[C@H]1O [Isoastragaloside II] (compound dose: 10 uM),0.99 ± 0.011,0.968 ± 0.029
C[C@H](CC[C@@H](O)C(C)(C)O)[C@H]1CC[C@@]2(C)[C@@H]3CC=C4[C@@H](CC[C@H](O[C@@H]5O[C@H](CO)[C@@H](O)[C@H](O)[C@H]5O)C4(C)C)[C@]3(C)[C@H](O)C[C@]12C [Mogroside I E1] (compound dose: 10 uM),0.906 ± 0.15,0.981 ± 0.35
C[C@H]1O[C@@H](O[C@H]2[C@@H](O)C[C@H](O[C@H]3[C@@H](O)C[C@H](O[C@H]4CC[C@@]5(C)[C@H](CC[C@@H]6[C@@H]5CC[C@]5(C)[C@@H](C7=CC(=O)OC7)CC[C@]65O)C4)O[C@@H]3C)O[C@@H]2C)C[C@H](O)[C@@H]1O [Digitoxin] (compound dose: 10 uM),0.997 ± 0.019,0.967 ± 0.023
C[C@@H]1CC[C@]2(C(=O)O[C@@H]3O[C@H](CO)[C@@H](O)[C@H](O)[C@H]3O)CC[C@]3(C)C(=CC[C@@H]4[C@@]5(C)CC[C@H](O)[C@](C)(C(=O)O)[C@@H]5CC[C@]43C)[C@@H]2[C@]1(C)O [Ilexsaponin A] (compound dose: 10 uM),1.02 ± 0.016,0.883 ± 0.013
C=C1C[C@@]2(O)O[C@@]3(C[C@H]2C(C)C)[C@@H](C)CC[C@@H]13 [Curcumol] (compound dose: 10 uM),0.997 ± 0.034,0.833 ± 0.1
CC(C)=CCC/C(C)=C/CO [Geraniol] (compound dose: 10 uM),0.998 ± 0.042,0.829 ± 0.2
COc1c2cc3c(c1OC)CCN(C)[C@@H]3Cc1ccc(cc1)Oc1cc3c(c(OC)c1OC)CCN(C)[C@@H]3Cc1ccc(cc1)O2 [Cycleanine] (compound dose: 10 uM),0.118 ± 0.0024,0.198 ± 0.023
CC=C1[C@H](O[C@@H]2O[C@H](CO)[C@@H](O)[C@H](O)[C@H]2O)OC=C(C(=O)OC)[C@H]1CC(=O)OC[C@H]1O[C@@H](OCCc2ccc(O)cc2)[C@H](O)[C@@H](O)[C@@H]1O (stereo in doubt) [Specnuezhenide] (compound dose: 10 uM),1 ± 0.026,0.905 ± 0.21
CC1(C)C(O[C@@H]2OC[C@@H](O)[C@H](O)[C@H]2O)CC[C@]23CC24CC[C@]2(C)[C@@H]([C@@]5(C)CC[C@@H](C(C)(C)O)O5)[C@H](O)C[C@@]2(C)C4C[C@@H](O[C@@H]2O[C@H](CO)[C@@H](O)[C@H](O)[C@H]2O)C13 (some centres undefined) [Astragaloside IV] (compound dose: 10 uM),1.05 ± 0.022,0.878 ± 0.068
C=C(C)[C@@H]1CC[C@]2(C=O)CC[C@]3(C)[C@H](CC[C@@H]4[C@@]5(C)CC[C@H](O)C(C)(C)[C@@H]5CC[C@]43C)[C@@H]12 [Betulinaldehyde] (compound dose: 10 uM),1.005 ± 0.0091,0.697 ± 0.12

SMILES,cell viability [1],kynurenine production [2]
C[C@@]12CCc3occc3[C@H]1CC[C@@]13C[C@@H](CC[C@H]12)[C@@](O)(CO)C3 [Cafestol] (compound dose: 10 uM),1.03 ± 0.067,0.75 ± 0.4
COc1cc2ccc(=O)oc2cc1O[C@@H]1O[C@H](CO)[C@@H](O)[C@H](O)[C@H]1O [Scopolin] (compound dose: 10 uM),1.015 ± 0.0034,1.22 ± 0.16
C[C@H]1[C@H](OC(=O)CCC(=O)O)O[C@@H]2O[C@@]3(C)CC[C@H]4[C@H](C)CC[C@@H]1[C@@]24OO3 [Artesunate] (compound dose: 10 uM),0.909 ± 0.13,0.421 ± 0.04
C[C@@]12C[C@@]3(O)O[C@@H](O1)[C@]1(COC(=O)c4ccc(O)cc4)[C@@H]3C[C@]12O[C@@H]1O[C@H](CO)[C@@H](O)[C@H](O)[C@H]1O [Oxypaeoniflorin] (compound dose: 10 uM),1.05 ± 0.069,0.916 ± 0.082
CC1(C)CC[C@]2(C(=O)O)[C@H](O)C[C@]3(C)C(=CC[C@@H]4[C@@]5(C)CC[C@H](O)C(C)(C)[C@@H]5CC[C@]43C)[C@H]2C1 [Echinocystic acid] (compound dose: 10 uM),1.03 ± 0.014,0.787 ± 0.065
C=C(C)[C@@H]1CC=C(CO)CC1 [Perillyl alcohol] (compound dose: 10 uM),1.036 ± 0.0039,0.905 ± 0.13
CC(C)=CCC[C@](C)(O[C@@H]1O[C@H](CO[C@@H]2O[C@H](CO)[C@@H](O)[C@H](O)[C@H]2O)[C@@H](O)[C@H](O)[C@H]1O)[C@H]1CC[C@]2(C)[C@@H]1[C@H](O)C[C@@H]1[C@@]3(C)CC[C@H](O[C@@H]4O[C@H](CO)[C@@H](O)[C@H](O)[C@H]4O[C@@H]4O[C@H](CO)[C@@H](O)[C@H](O)[C@H]4O)C(C)(C)[C@@H]3CC[C@]12C [Ginsenoside Rb1] (compound dose: 10 uM),1.02,1.08 ± 0.11
CC(=O)OC[C@H]1O[C@@H](OC[C@H]2O[C@@H](OC(=O)[C@]34CCC(C)(C)C[C@H]3C3=CC[C@@H]5[C@@]6(C)CC[C@H](O[C@@H]7OC[C@H](O)[C@H](O)[C@H]7O[C@@H]7O[C@H](CO)[C@@H](O)[C@H](O)[C@H]7O)C(C)(C)[C@@H]6CC[C@@]5(C)[C@]3(C)CC4)[C@H](O)[C@@H](O)[C@@H]2O)[C@H](O)[C@@H](O)[C@@H]1O[C@@H]1O[C@@H](C)[C@H](O)[C@@H](O)[C@H]1O [Acanthopanaxoside B] (compound dose: 10 uM),1.095 ± 0.0013,1.01 ± 0.17
C[C@H]1[C@H](C)CC[C@]2(C(=O)O)CC[C@]3(C)C(=CC[C@@H]4[C@@]5(C)CC[C@H](O)C(C)(C)[C@@H]5CC[C@]43C)[C@H]12 [Ursolic acid] (compound dose: 10 uM),0.973 ± 0.015,0.891 ± 0.21
CO[C@@H]1C=C2[C@@H]3CC(C)(C)CC[C@]3(CO)[C@H](O)C[C@@]2(C)[C@]2(C)CC[C@H]3[C@](C)(CO)[C@@H](O[C@@H]4O[C@H](C)[C@H](O)[C@H](O[C@@H]5O[C@H](CO)[C@@H](O)[C@H](O)[C@H]5O)[C@H]4O)CC[C@]3(C)[C@@H]12 [Saikosaponin B4] (compound dose: 10 uM),1.12 ± 0.026,0.923 ± 0.21
C=C1C(=O)[C@@]23[C@H](O)C[C@@H]4C(C)(C)C(=O)CC[C@@]4(C)[C@@H]2CC[C@@H]1[C@H]3O [Glaucocalyxin A] (compound dose: 10 uM),0.832 ± 0.078,0.109 ± 0.029
CC(=O)OC/C=C(C)/C=C/C=C(C)/C=C/C1=C(C)CCCC1(C)C [Retinyl acetate] (compound dose: 10 uM),0.9487 ± 0.0087,0.753 ± 0.084
C=C(C(=O)O)[C@@H]1CC[C@@H](C)[C@@H]2CCC(C)=C[C@@H]21 [Artemisic acid] (compound dose: 10 uM),0.828 ± 0.3,0.594 ± 0.14
Cc1ccc(C(C)C)cc1O [Carvacrol] (compound dose: 10 uM),1.06 ± 0.036,0.855 ± 0.035
COc1ccc2cc1Oc1ccc(cc1)C[C@H]1c3cc(c(OC)cc3CCN1C)Oc1c(OC)c(OC)cc3c1[C@H](C2)N(C)CC3 [Tetrandrine] (compound dose: 10 uM),1.047 ± 0.0084,1.11 ± 0.024
C[C@@H]1O[C@@H](O[C@H]2[C@H](OC(=O)[C@]34CCC(C)(C)C[C@H]3C3=CC[C@@H]5[C@@]6(C)C[C@H](O)[C@H](O[C@@H]7O[C@H](CO)[C@@H](O)[C@H](O[C@@H]8O[C@H](CO)[C@@H](O)[C@H](O)[C@H]8O)[C@H]7O)C(CO)(CO)[C@@H]6CC[C@@]5(C)[C@]3(C)C[C@H]4O)OC[C@H](O)[C@@H]2O)[C@H](O)[C@H](O)[C@H]1O[C@@H]1OC[C@@H](O)[C@H](O[C@@H]2OC[C@](O)(CO)[C@H]2O)[C@H]1O [Platycodin D2] (compound dose: 10 uM),0.7561 ± 0.0061,0.301 ± 0.043
